About 2,100 (0.62%) of roughly 340,000 compounds were called active.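 How the source made its calls: active means first-screen hits whose inhibition reached a set limit at any dose in the follow-up dose series; inconclusive means inhibition above the set first-screen limit but never retested; inactive means the rest.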 Only a sample is shown. Potency and affinity values are given separately.
biological target: Rac GTPase-activating protein 1 (Homo sapiens) (UniProt Q9H0H5); assay: MgcRacGAP GTPase-activating activity inhibitors, confirmation, biochemical, ADP Hunter fluorescence, primary and confirmatory (AID 624330); conditions: MgcRacGAP-stimulated Rac1 GTP hydrolysis, at 30 µM, hits give high values, GST-tagged Rac1 F28L mutant substrate;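 further: fluorescence reports GDP produced by GAP-driven GTP hydrolysis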
Sequence (Q9H0H5 whole entry, looked up): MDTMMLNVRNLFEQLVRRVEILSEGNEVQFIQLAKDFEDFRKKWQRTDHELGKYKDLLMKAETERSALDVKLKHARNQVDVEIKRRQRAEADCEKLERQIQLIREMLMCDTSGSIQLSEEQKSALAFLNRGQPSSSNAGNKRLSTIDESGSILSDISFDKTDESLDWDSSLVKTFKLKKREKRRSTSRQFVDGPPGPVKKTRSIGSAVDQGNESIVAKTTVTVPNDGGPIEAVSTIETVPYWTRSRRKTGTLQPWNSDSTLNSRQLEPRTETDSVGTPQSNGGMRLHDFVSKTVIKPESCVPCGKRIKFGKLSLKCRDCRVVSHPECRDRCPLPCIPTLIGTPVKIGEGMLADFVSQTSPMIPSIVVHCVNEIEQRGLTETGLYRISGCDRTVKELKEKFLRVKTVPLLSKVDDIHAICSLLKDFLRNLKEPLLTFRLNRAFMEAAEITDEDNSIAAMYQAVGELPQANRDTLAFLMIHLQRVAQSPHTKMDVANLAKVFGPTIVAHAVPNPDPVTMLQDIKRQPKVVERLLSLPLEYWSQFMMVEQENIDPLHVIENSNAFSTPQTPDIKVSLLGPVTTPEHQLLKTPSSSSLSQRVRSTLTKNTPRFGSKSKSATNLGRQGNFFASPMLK

inhibition, inactive:
COc1ccccc1-c1nnc(SC)n1C 7.84%
CC(=O)N1N=C(c2ccccc2)CC1c1ccc2c(c1)OCO2 (centres undefined) 13.6%
CC(C)(C)OC(=O)C[C@H]1C/C=C\C[C@@H](CC(=O)NCCO)C(=O)N[C@H](Cc2ccccc2)COC1=O 5.95%
CC1Cc2ccccc2N1S(=O)(=O)c1cnc(Cl)c(Cl)c1 (centres undefined) 6.78%
O=S(=O)(NCC(c1ccc2c(c1)OCO2)N1CCOCC1)c1ccccc1 (centres undefined) 4.31%
O=C(CCCC1=NS(=O)(=O)c2ccccc2N1)NCCc1ccc(Cl)cc1 12.4%
CN(C1CCCCC1)S(=O)(=O)c1ccc(=S)[nH]c1 16.8%
Cc1cccc(COCC(Cc2ccccc2)N2CCN(C(=O)c3cc(Cl)cc(Cl)c3)CCC2=O)c1 (centres undefined) 10.4%
Cc1noc(C)c1COc1ccc(C(=O)N2CCN(c3ccccc3O)CC2)cc1 -2.07%
O=C(Nc1nc2ccc(F)cc2s1)C1CC(=O)N(c2ccc3c(c2)OCCO3)C1 (centres undefined) 3.42%
CC(C)(C)c1ccc(NC(=O)COC(=O)C2CCCC2)cc1 6%
COc1cc(/C=N/Nc2ncnc3sc4c(c23)CCC4)ccc1O 6.14%
C(=N\Nc1ccccc1)/c1ccc(N2CCOCC2)cc1 11%
COc1ccc(/C=N/Nc2ncnc3sc4c(c23)CCCC4)cc1OC 2.22%
O=C(N/N=C/c1ccc(N2CCOCC2)cc1)c1ccccn1 3.4%
Cc1cc2ncn(S(=O)(=O)c3ccc(S(=O)(=O)N4CCCCCC4)cc3)c2cc1C -3.86%
Cn1c(SCC(=O)Nc2ccccc2Cl)nnc1C1CC1 2.31%
COc1ccc([N+](=O)[O-])cc1NS(=O)(=O)c1cc(C(=O)O)ccc1OC -0.88%
C=CCn1c(C)cc(C(=O)COC(=O)C2CC(=O)N(CCc3ccc(OC)c(OC)c3)C2)c1C (centres undefined) 2.85%
COc1ccc(C=O)cc1COc1ccc(Cl)cc1[N+](=O)[O-] 0.45%
CCCCOc1ccc(C(CC(=O)NC)C(=O)O)cc1 (centres undefined) 1.11%
O=C(Nc1ccc(-c2ccccc2)cc1)c1ccccc1 10.2%
Cc1ccc(NC(=O)C2=C(O)c3ccccc3N(C)S2(=O)=O)cc1 10.1%
CN1c2ccccc2C(O)=C(C(=O)Nc2ccccc2)S1(=O)=O 5.83%
Cc1ccc(NC(=O)c2ccccc2)cc1 8.58%
Cc1onc(-c2c(F)cccc2Cl)c1C(=O)N=C(N)N1CCCC1 4.34%
CCOC(=O)C1CCCCN1C(=O)c1oc2c(Cl)cc(C)cc2c1C (centres undefined) -3.11%
CCCCN(C)C(=O)Cc1c(OC)ccc2cc(Br)ccc12 10.7%
COc1ccc(/C=N/n2cncn2)cc1Cn1nc(C)c([N+](=O)[O-])c1C 6.36%
CCOc1ccccc1N1CCN(Cc2ccc(OC)c(OC)c2OC)CC1 13.8%
Cc1ccc(SCCN2CCN(CCc3ccccc3)CCC2=O)cc1 12%
Cc1ccc(SCCN2CCN(C)CC2)cc1 -7.97%
COc1ccc(CN2CCN(C(c3ccc(F)cc3)c3ccc(F)cc3)CC2)c(OC)c1OC 6.11%
COc1ccc(-n2c(SCC(=O)Nc3ccc(Br)cc3)nc(O)cc2=O)cc1 10.3%
O=C(c1ccc(F)cc1)N1CCCC(N2CCN(Cc3ccc4c(c3)OCO4)CC2)C1 (centres undefined) 8.04%
O=C(c1ccncc1)N1CCN(C2CCCCC2)CC1 19.7%
OCCC1CN(Cc2ccncc2)CCN1C1CCCC1 (centres undefined) 5.79%
c1ccc(CN2CCC(N3CCN(Cc4ccc5c(c4)OCO5)CC3)CC2)cc1 13.3%
COCCNC(=O)CC(c1ccccc1)c1ccccc1 10.4%
CCOc1ccc(CN(C)C(=O)CN2C(=O)NC3(CCCc4ccccc43)C2=O)cc1 (centres undefined) 13%
CC(C)(C)NC(=O)C(c1ccccn1)N(C(=O)c1csnn1)C1CCCC1 (centres undefined) 0.77%
O=C(COc1ccc(C(=O)Nc2ccc(Cl)cc2)cc1)NCc1ccccc1 8.5%
Cc1cc(/C=C2/NC(=O)N(Cc3ccccc3F)C2=O)c(C)n1-c1ccccn1 4.33%
COc1ccc(N(C)S(=O)(=O)c2cccc(C(=O)NCC(c3cccs3)N(C)C)c2)cc1 (centres undefined) 5.09%
Cc1cc(C)nc(NC(=O)/C=C/c2ccccc2Cl)c1 9.19%
Cc1cc(C)nc(NC(=O)/C=C/c2ccccc2Cl)n1 6.5%
C(=N\N(c1ccccc1)c1ccccc1)/c1ccc(N2CCOCC2)s1 15.3%
CC(C)(C)OC(=O)N/N=C/c1ccc(N2CCOCC2)s1 25.5%
C(=N\n1cnnc1)/c1ccc(N2CCOCC2)s1 10.2%
O=C(O)c1cc(N/N=C/c2ccc(N3CCOCC3)s2)ccc1Cl 25.9%
CC(C)NC(=S)N/N=C/c1ccc(N2CCOCC2)cc1 0.94%
Clc1cccc(N/N=C/c2ccc(N3CCOCC3)cc2)c1 0.9%
O=C(N/N=C/c1ccc(N2CCOCC2)s1)c1ccccc1Br 10%
CCOC(=O)N/N=C\c1ccc(C)s1 3.68%
Cc1ccccc1S(=O)(=O)N(C)C[C@@H]1OCc2ccccc2-c2c(n(C)c3ccccc23)C(=O)N([C@H](C)CO)C[C@@H]1C 14.2%
COc1ccc(Cl)cc1C(=O)NNC(=O)c1n[nH]c2ccccc12 4.94%
Cc1ccc(S(=O)(=O)/N=C(\Nc2cc(C)on2)c2ccc(Cl)cc2)cc1 8.35%
Cc1cn2c(-c3ccc(Cl)cc3)nnc2s1 -3.08%
O=C(NCc1cccnc1)C(=O)NCC1OCCCN1S(=O)(=O)c1ccc(Cl)cc1 (centres undefined) 1.54%
Cc1cc(=O)cc(C)n1-c1ccc2c(c1)nc(C)n2-c1ccccc1 2.42%
Cc1ccc(S(=O)(=O)N2CCN(C(=O)Cc3ccc4c(c3)OCCO4)CC2)cc1C 6.6%
CCCCc1ccc(NC(=S)NCCc2ccc(F)cc2)cc1 -17.2%
CCOc1ccc(-n2c(-c3ccco3)nc3c(cnn3-c3ccc(C)cc3)c2=O)cc1 2.66%
Cc1ccc(/C=N/NC(=O)CN(Cc2ccccc2)S(=O)(=O)c2ccc3c(c2)OCCO3)cc1 2.63%
COc1ccc(/C=N/NC(=O)CN(Cc2ccccc2)S(=O)(=O)c2ccc3c(c2)OCCO3)cc1 7.2%
O=C(CN(Cc1ccco1)S(=O)(=O)c1ccccc1)N/N=C/c1cccc(O)c1 8.45%
O=C(CN(Cc1ccco1)S(=O)(=O)c1ccccc1)N/N=C/c1ccccc1C(=O)O 8.11%
CN(C)CCCN=Cc1c(-c2ccccc2)[nH]n(-c2nc3ccccc3s2)c1=O 20.7%
O=C(NCc1ccc2c(c1)OCO2)Nc1cccc(Cl)c1 11.9%
COc1ccc(-c2nc3c(Br)c(N)c(Br)cc3o2)cc1 -0.217%
Nc1cccc(O)c1 18.5%
Clc1ccc2nc3ccccc3cc2c1 2.87%
O=C(Oc1ccc2ccc(O)cc2c1)c1ccccc1Cl 18.6%
Nc1ccc2cc3ccccc3cc2c1 17.6%
CCc1ccc(NC(=O)CSc2nc3ccccc3nc2N2CCCCC2)cc1 6.49%
O=C(Cc1ccc(Cl)cc1)c1ccc(O)cc1 9.32%
O=C(Cc1ccc(Cl)cc1)NNc1c(F)c(F)cc(F)c1F 5.43%
Oc1ccc(/C=N/n2cnn(Cc3ccccc3Cl)c2=S)c(O)c1 8.66%
O=C(Cc1c(F)cccc1Cl)c1ccc(O)cc1O -1.08%
CCN1C(=O)C(C(=O)c2ccccc2)SC1=S (centres undefined) 2.79%
CSc1ncnc2c1ncn2CCCN1CCN(Cc2cccc3ccccc23)CC1 18.8%
CC(=O)Nc1ccc(C(=O)OCC(=O)c2ccc(C)c([N+](=O)[O-])c2)cc1 -0.02%
O=C(Oc1ccccc1C(=O)Nc1ccccc1)c1ccc(Br)c([N+](=O)[O-])c1 14.5%
O=C(c1ccc2snnc2c1)N1CCSCC1 12.5%
CCOc1ccc(/C=N/N(C)c2ccccc2)cc1OC 8.29%
COc1cc(/C=N/S(=O)(=O)c2ccccc2)cc(OC)c1O 9.73%
CN(/N=C/c1cc(Br)cc(Br)c1O)c1ccccc1 5.13%
COc1cc(/C=N/N(c2ccccc2)c2ccccc2)ccc1O 21%
COc1ccc(/C=N/N(c2ccccc2)c2ccccc2)cc1O 10.2%
COc1ccc(OC)c(/C=N/N(C)c2ccccc2)c1 19.4%
Cc1ccc(C(=O)N2CC=C(c3ccccc3)CC2)s1 -2.79%
CCCCN(C(=O)Nc1ccc(Cl)cc1)C1CCN(C(C)=O)CC1 12.3%
Cc1cc(NC(=O)c2ccc([N+](=O)[O-])cc2Cl)ccc1NC(=O)c1ccco1 5.16%
Cc1cccc(N=Cc2ccccc2O)c1C 6.78%
C=CCc1cccc(/C=N/c2ncccc2O)c1O 15.7%
Cc1ccc(N=Cc2cccc(O)c2O)c(C)c1 27.7%
C=CCc1cccc(C=Nc2ccc(Br)cc2)c1O 2.02%
Cc1ccccc1N=Cc1cccc(O)c1O 12.1%
Oc1ccccc1C=Nc1cccc2ccccc12 12.9%
